Source: PubChem
Most compounds without a hit are left out; they make up all but 0.51% or so of the library.
Tat export inh = E. coli Tat transport inhibition; inhibition, % at 10 µM; AID 488895; hit rate 0.036% among 340,000; E. coli MC4100 TorA-mCherry Tat export, fluorescence;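 active means mean replicate inhibition at least 50% and at least half of replicates individually reaching 50%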;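 further: exported cargo escapes ClpAP degradation while cytoplasmic cargo is degraded and loses fluorescence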
E coli growth-1 = blocks Escherichia coli growth | hit rate 0.21% among 330,000 | AID 1053175 | OD600, 23 h; active compounds read low | OD600 absorbance (test concentration not listed);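 active means OD600 absorbance below the run mean of sample wells minus 3.6 SD, in any replicate, cut at about 0.56 in these data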
phage Ecoli inh = E. coli growth loss with phage present | growth absorbance | inhibition, % at 11.9 µM | hit rate 0.26% among 360,000; in the data active means inhibition above about 11%
AddAB inh = less growth of phage-infected E. coli with AddAB | E. coli expressing H. pylori AddAB, absorbance growth | inhibition, % at 11.9 µM | hit rate 0.29% among 330,000 | AID 435030; in the data active means inhibition above about 12%
E coli growth-2 = bacterial growth inhibition, counter-screen for AddAB inhibitors. E. coli V3065 growth, OD600 absorbance, 18 h. inhibition, % at 11.9 µM. hit rate 0.27% among 330,000. AID 449728;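 active means inhibition above the campaign's mean inhibition across all tested compounds plus 3 SD, cut at about 9.9% in these data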;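 further: uninfected addAB+ strain grown without phage in ampicillin broth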
A number is an active result.

For COc1ccc(/C=C2\SC(=O)N(CCNC(=O)C3CC(=O)N(c4ccccc4)C3)C2=O)cc1 (stereo not given) the results were Tat export inh inactive, E coli growth-1 inactive, phage Ecoli inh inactive, AddAB inh inactive and E coli growth-2 12.0.
FC(F)(F)c1cc(CCN2CCNCC2CC2CCCCC2)cc(C(F)(F)F)c1 (stereo not given) was read as E coli growth-1 0.462.
`FC(F)(F)c1cccc(NC(=S)Nc2ccc(Cl)c(Cl)c2)c1` gave Tat export inh inactive, E coli growth-1 0.4, phage Ecoli inh inactive, AddAB inh inactive and E coli growth-2 inactive.
Screening CC1OC(OC2C(COC3OC(CO)C(O)C(O)C3O)OC(OC3CC[C@]4(C)C(CC[C@@]5(C)C4C=C[C@]46OC[C@@]7(CCC(C)(C)CC74)C(O)C[C@@]56C)C3(C)C)C(O)C2O)C(O)C(O)C1O (stereo not given in full) returned E coli growth-1 inactive.
O=[N+]([O-])c1cccc(SSc2cccc([N+](=O)[O-])c2)c1 was read as Tat export inh inactive, E coli growth-1 0.54 and phage Ecoli inh inactive.
Screening CN1CCN(C(=O)/C=C/c2ccccc2)CC1 returned Tat export inh inactive, E coli growth-1 inactive, phage Ecoli inh inactive, AddAB inh inactive and E coli growth-2 inactive.
`COc1c2ccoc2c(OCC(O)C(C)(C)OC)c2oc(=O)ccc12` (stereo not given) gave E coli growth-1 inactive.
Screening N#Cc1ccc(NC(=O)NN2CCCCCC2)cc1 returned Tat export inh inactive, E coli growth-1 0.528 and phage Ecoli inh inactive.
For Cc1cccc(NN=C2COC(C)(C)CC2=O)c1 the results were E coli growth-1 inactive.
CN(CC(=O)Nc1ccc(F)cc1)C(=O)CSc1nc2ncc(Cl)cc2[nH]1 was read as Tat export inh inactive, E coli growth-1 inactive, phage Ecoli inh inactive, AddAB inh inactive and E coli growth-2 inactive.
COc1ccc(-n2c(Cc3cccn3C)nnc2SCC(=O)Nc2ccc(C(C)=O)cc2)cc1 was read as Tat export inh 56, E coli growth-1 inactive, phage Ecoli inh inactive, AddAB inh inactive and E coli growth-2 inactive.
CC(=CC(=O)OCCCCCCCCC(=O)O)CC1OCC(CC2OC2C(C)C(C)O)C(O)C1O (stereo not given) was read as E coli growth-1 0.12.
Screening CC(C)c1ccc2c(c1)C(N1CCNCC1)Cc1ccc(F)cc1S2 (stereo not given) returned E coli growth-1 0.128, phage Ecoli inh inactive, AddAB inh inactive and E coli growth-2 inactive.
NCCOc1ccc(C23CC4CC(CC(C4)C2)C3)cc1 was read as Tat export inh inactive, E coli growth-1 0.474, phage Ecoli inh inactive, AddAB inh inactive and E coli growth-2 inactive.
`O=C(NC1CC1)C1=CC(c2coc3ccccc3c2=O)CC(OCc2ccc(CO)cc2)O1` (stereo not given) gave E coli growth-1 inactive.
COC(=O)c1ccc(NC(=O)Nc2ccc(F)cc2)cc1 was read as Tat export inh inactive, E coli growth-1 0.512, phage Ecoli inh inactive, AddAB inh inactive and E coli growth-2 inactive.
Clc1ccc2[nH]c3c(c2c1)CCc1cn[nH]c1-3 was read as Tat export inh inactive, E coli growth-1 0.56, phage Ecoli inh inactive, AddAB inh inactive and E coli growth-2 inactive.
O=C(O)CC1c2cc(C(F)(F)F)ccc2S(=O)(=O)N1Cc1ccccc1 (stereo not given) was read as E coli growth-1 inactive.
For COC(=O)C1C(O)C(C)C(O)C(C)(O)/C=C\C=C(/C)C(=O)Nc2c(C)c(OC(C)=O)c3c(c2O)C(=O)C(C)=C2OCOC(=C23)/C(C)=C/C(C)(O)C(O)C(C)C1O (stereo not given) the results were Tat export inh 65.0, phage Ecoli inh inactive, AddAB inh inactive and E coli growth-2 inactive.
For c1ccc(Nc2nc(NCC3CCCO3)c3ccccc3n2)cc1 (stereo not given) the results were Tat export inh inactive, E coli growth-1 0.468, phage Ecoli inh inactive, AddAB inh inactive and E coli growth-2 inactive.
Screening O=C(NN=Cc1ccco1)C(=O)Nc1cccc(C(F)(F)F)c1 returned phage Ecoli inh inactive.
Screening CCOC(=O)C1C2COc3ccc(Br)cc3C2N2C(=O)N(c3cccc(Cl)c3)C(=O)[C@]12C (stereo not given in full) returned E coli growth-1 inactive.
For Cc1ccc([N+](=O)[O-])cc1-c1ccc(C=NNC(=O)c2cc3c(ccc4ccccc43)o2)o1 the results were E coli growth-1 inactive.
Screening O=[N+]([O-])c1cccc2nc3ccccc3c(NCCCn3ccnc3[N+](=O)[O-])c12 returned Tat export inh inactive and phage Ecoli inh 16.
For Cc1cc(N=Nc2ccccc2C(=O)O)c(C)c(C)c1O the results were Tat export inh inactive, E coli growth-1 inactive, phage Ecoli inh inactive, AddAB inh inactive and E coli growth-2 10.0.
Screening COc1ccc(/C=N/NC(=O)c2ccncc2)cc1OC returned Tat export inh inactive, phage Ecoli inh inactive, AddAB inh inactive and E coli growth-2 inactive.
`CC(=NNC(=O)c1cccs1)c1ccc(N2CCOCC2)cc1` gave E coli growth-1 inactive.
Cc1ccc(NS(=O)(=O)c2ccc(OCC(=O)NCc3ccco3)cc2)cc1 was read as Tat export inh inactive, E coli growth-1 inactive, phage Ecoli inh inactive, AddAB inh inactive and E coli growth-2 13.
For O=C(O)c1ccc(NC(=S)NCc2ccccc2)cc1 the results were Tat export inh inactive, E coli growth-1 inactive, phage Ecoli inh inactive, AddAB inh inactive and E coli growth-2 inactive.
`O=C(/C=C/c1ccc([N+](=O)[O-])cc1)c1cccs1` gave Tat export inh inactive, E coli growth-1 inactive, phage Ecoli inh inactive, AddAB inh inactive and E coli growth-2 inactive.
Screening COC(=O)C1=CC(C(=O)OC)C2C3=C(C(=O)[C@]2(C)NC(=O)c2ccccc2)C(C)n2c(=O)n(-c4ccccc4)c(=O)n2C3C1 (stereo not given in full) returned E coli growth-1 inactive.
Screening O=c1c(O)c(-c2cc(O)c(O)c(O)c2)oc2cc(O)cc(O)c12 returned Tat export inh inactive, phage Ecoli inh inactive, AddAB inh inactive and E coli growth-2 10.
ON=C1CCC(=NO)c2nn(-c3ccc(Cl)cc3Cl)nc21 was read as E coli growth-1 inactive.
`COc1ccc2c(c1)[n+](=O)c(C(C)=O)c(C)n2[O-]` gave Tat export inh inactive, E coli growth-1 inactive, phage Ecoli inh inactive, AddAB inh inactive and E coli growth-2 inactive.
Cc1ccnc(NC(=O)c2ccc([N+](=O)[O-])s2)c1 was read as Tat export inh inactive, E coli growth-1 inactive, phage Ecoli inh inactive, AddAB inh 14 and E coli growth-2 inactive.
Screening Nc1nc(SCC(=O)Nc2ncc(C(F)(F)F)cc2Cl)n[nH]1 returned Tat export inh inactive, E coli growth-1 inactive, phage Ecoli inh inactive, AddAB inh inactive and E coli growth-2 12.
`O=C(C=Cc1ccc(Cl)cc1)N(Cc1ccccc1)c1ccccn1` gave E coli growth-1 inactive.
